“And” between values parts separate entries of the source, which are not always exact repeats. Equal values may be shown once. The source made the active and inactive calls. Unless noted, no rule for the calls is given here.
Assays:
[1] = viability loss with induced miR-34 in A549 – imaging, A549 dox-inducible miR-34, nuclei and caspase counts, primary screen (AID 1347080;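 active = compounds whose cell count with miR-34 switched on is under 0.7 times the count with it off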); conditions: A549 miR-34 inducible, Hoechst nuclei count, 48 h
[2] = system: Hepatitis C virus NS3 helicase; assay: blockers of NS3h binding to ssDNA – biochemical, fluorescence polarization, LOPAC1280 library, primary screen (AID 687035; in the data active = inhibition above about 37%); conditions: Purified HCV NS3 helicase, Cy5-dT15 ssDNA binding fluorescence polarization; stronger effect = higher value; concentration not given here
[3] = compounds altering Cy5-DNA-NS3h complex signal – biochemical, LOPAC1280, artefact control for HCV NS3 helicase inhibitor project (AID 687037); conditions: Cy5-DNA-NS3h complex fluorescence interference counterscreen
[4] = chitosan synthesis blockers in C. neoformans – flow cytometry, Cibacron Brilliant Red staining (AID 1347148); conditions: Cryptococcus neoformans chitosan, stronger effect = lower value; at 10 µM unless noted;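 also: compound exposure lasted three days at 37 degrees C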
[5] = blockers of cellular phospholipid synthesis – cell-based, LOPAC library, screen 4, primary screen (AID 1347384); conditions: animal cells, phospholipid biosynthesis inhibition screen; at 10 µM
[6] = galactose survival enhancers in mitochondrial complex I cybrids – cell-based, galactose medium, ATP luminescence, primary screen (AID 1645843;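 active = z-score of at least 1.8 in each of two replicates, scored against plate mean and spread of sample wells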;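 also: positive z means more ATP and so rescue of galactose-driven cybrid death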); conditions: complex I mutant cybrid cells, 72 h, stronger effect = higher value
[7] = compounds altering viability of human ES cells (AID 493140); conditions: human embryonic stem cell survival screen; stronger effect = higher value;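 also: cells exposed to compounds for four days before counting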
[8] = compounds altering circadian rhythm period length – cell-based, LOPAC library, luminescence reporter (AID 2774); conditions: circadian reporter cells, at 7 µM, actives lie on both sides;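 also: values are relative to mean of DMSO wells on each plate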
[9] = stronger effect = lower value, cell number ratio, induced over uninduced
[10] = measured here: relative caspase fold change +Dox/-Dox
[11] = measured here: total cells with miR-34 induction, stronger effect = lower value
[12] = measured here: total cells without miR-34 induction

Row | SMILES | fold change [1, 9] | fold change [1, 10] | cell count [1, 11] | cell count [1, 12] | inhibition [2] | fluorescence ratio (interference) [3] | fold fluorescence [4] | outcome [5] | z-score [6] | survival [7] | period change [8]
1 | O=C(O)CCCCCCCCCCCNC(=O)NC12CC3CC(CC(C3)C1)C2 | 0.971 (inactive) | 0.546 | 5310 | 5470 | – | – | – | – | – | – | –
2 | NCCNS(=O)(=O)c1cccc2c(Cl)cccc12 | 1.01 (inactive) and 0.93 (inactive) | 0.86 and 1.13 | 9070 and 4030 | 9000 and 4330 | -2% (inactive) | 1 (inactive) | 10.8 [at 175.6 µM] (inactive) | inactive | -0.845 (inactive) | – | –
3 | CCCCC/C=C\C/C=C\CCCC/C=C\CCCC(=O)O | 0.985 (inactive) | 0.344 | 5360 | 5440 | – | – | – | – | – | – | –
4 | CS(=O)(=O)Nc1ccc([N+](=O)[O-])cc1OC1CCCCC1 | 0.816 (inactive) and 0.974 (inactive) | 1.1 and 1.38 | 4510 and 5650 | 5530 and 5800 | – | – | 5.81 [at 159.1 µM] (inactive) | – | – | – | –
5 | CCCCC[C@H](O)/C=C/[C@H]1C(=O)C=C[C@@H]1C/C=C\CCCC(=O)O | 0.937 (inactive) and 0.931 (inactive) | 1.17 and 1.23 | 6120 and 6100 | 6540 and 6550 | – | – | 4.57 (inactive) | – | – | 86.8 (inactive) | –
6 | CC12C(=O)OC(=O)C1(C)C1CCC2O1 (centres undefined) | 1.31 (inactive) and 0.948 (inactive) | 1.51 and 0.943 | 607 and 462 | 465 and 488 | 0% (inactive) | 1 (inactive) | 5.03 [at 254.8 µM] (inactive) | inactive | -1.43 (inactive) | 0 (inactive) | -0.375 h (inactive)

Reference: PubChem BioAssay
